# Test results reported in PubChem BioAssay (NCI).
# Compounds without any hit were thinned out: in the full panel of roughly 83,000, 20% have a hit.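 Interpretation: 100, growth as untreated; towards 0, rising growth inhibition; 0, no net growth; 0 to -100, cell death. Compounds scoring below 10 were considered active.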 Unmarked numbers belong to inactive results. The source made the active and inactive calls.
# Tested on: MOLT-4 leukemia
# Assay: NCI-60 one-dose screen, 48 h (100 = growth as untreated, 0 = no growth, -100 = all killed)
# Settings: 10 µM unless noted
# Method: Growth inhibition of the MOLT-4 human tumor cell line is measured as a screen for anti-cancer activity. Cells are grown in 96 well plates and exposed to the test compound for 48 hours. Compounds are tested at a single concentration, which is 10^-5 M for most compounds. The reported endpoint is percent growth (GI% or GIPRCNT), where numbers from 0 - 100% represent growth inhibition, and numbers from -100% - 0 represent cell death. For example, a value of 40 represents 60% growth inhibition. A value of 0 means no net growth occurred over the course of the experiment. A value of -40 indicates 40% of cells at the beginning of the experiment died by the end of the experiment. A value of -100 means all cells are dead at the end of the experiment.
# NCI-60 Human Tumor Cell Lines Screen was performed using the standard one-dose NCI protocol, which is described in more detail at https://dtp.cancer.gov/discovery_development/nci-60/default.htm.
# Compounds with GIPRCNT values below 10 were considered active. Activity score was based on GIPRCNT using the following formula: […]
# Score is 0 for GIPRCNT values of 100 or above, 50 for GIPRCNT values of 0, and 100 for GIPRCNT values of -100.
row,SMILES,growth
1,N#CC1=C(N)Oc2c(ccc3ccccc23)C1c1cc2ccccc2n2nnnc12 (stereo not given),10.6%
2,CN(C)CCCN(CCC1CCCCC1)CCC1CCCCC1,15.9%
3,Cc1ccc(Nc2cc(N)nc(N)n2)cc1,91.3%
4,COc1cc2ncnc(Nc3ccc(S(=O)(=O)Nc4cc(C)on4)cc3)c2cc1OCCCN1CCOCC1,101%
5,C=C(c1ccc(OC)c(/C=C/C(=O)c2cc(OC)c(OC)c(OC)c2)c1)c1cc(OC)c(OC)c(OC)c1,12%
6,CN1CC(c2ccccc2)C(C(=O)c2ccc(Br)cc2)C12C(=O)Nc1ccccc12 (stereo not given),92.1%
7,COc1cccc(-c2cc(-c3ccc(Nc4nc(Nc5ccc(Cl)cc5)nc(Nc5ccc(Cl)cc5)n4)cc3)nc(N)c2C#N)c1,7.5% (active)
8,COc1ccc(S(=O)(=O)NC2c3ccccc3CC2O)cc1OC (stereo not given),103%
9,Cc1c2cnccc2c(C)c2c1c1cc(C(=O)O)ccc1n2C,1.6% (active)
10,O=C1/C(=C/c2cccc([N+](=O)[O-])c2)COc2ccc(O)c(O)c21,-1.81% (active)
11,O=C(O)COc1ccc(F)cc1,101%
12,COc1ccc(C(=O)/C=C/Nc2cc(-c3ccccc3)nn2-c2ccccc2)cc1,85.4%
13,CN1CCN(Cc2ccc(NC(=O)c3cncc(C#Cc4c(N)ncc5c(F)cccc45)c3)cc2C(F)(F)F)CC1,-72.4% (active)
14,O=C(Nc1ccccc1C(F)(F)F)C1=NCCCCN1,99.2%
15,O=C(OCc1ccc2c(Br)cc(Br)c(O)c2n1)N1CCN(C(=O)c2cc3ccccc3[nH]2)CC1,35.5%
16,O=C(N/N=C/c1ccccc1Cl)c1ccccc1Nc1ccnc(C(F)(F)F)c1,2.63% (active)
17,COc1cc2c(c(OC)c1OC)CCC(c1cccc(NC(=O)c3cccc(Cl)c3)c1)O2 (stereo not given),57.9%
18,C=C(c1ccc(C(=O)O)c(F)c1)c1cc2c(cc1C)C(C)(C)C=CC2(C)C,87.3%
19,Cc1ccc(C(F)(F)F)cc1N1CCN(C(=O)[C@H]2C[C@H]2c2ccc(C(F)(F)F)nc2)CC1,73.2%
20,N#CSCc1cc(Cl)c(CSC#N)cc1Cl,17.7%

row,SMILES,growth
1,CN1CCN(Cc2ccc(NC(=O)c3cncc(C#Cc4cnc(N)c5ncccc45)c3)cc2Cl)CC1,83%
2,CC(C)(C)n1cc(-c2ccnc(NCCNS(=O)(=O)c3ccc(Br)cc3)c2)c(-c2cccc(O)c2)n1,12.9%
3,O=C(COc1ccc(/C=C2\Oc3ccccc3C2=O)cc1)Nc1nccs1,42.3%
4,CC1(C)CC(=O)C2=C(C1)OC(C(=O)c1ccccc1)C2c1cccc(Oc2ccccc2)c1 (stereo not given),12.2%
5,COc1ccc(NC(=O)c2ccc(NC3=C(c4ccc(Cl)cc4)C(=O)NC3=O)cc2)cc1,52.6%
6,O=C1CCc2c(sc3[nH]c(=S)n(-c4cc(C(F)(F)F)cc(C(F)(F)F)c4)c(=O)c23)C1,11%
7,Cc1ccc(S(=O)(=O)c2nc(-c3ccccc3)oc2S(C)=O)cc1 (stereo not given),-29.5% (active)
8,NS(=O)(=O)Oc1cccc(-c2nc3sccn3c2-c2ccccc2)c1,31.1%
9,CCN1C(=O)N(CC)C2C1NC(=S)N2/N=C/C=C/c1ccccc1 (stereo not given),8.08% (active)
10,COc1cccc2cc(N(C)c3nc(C)nc4c3CCC4)ccc12,14.8%
11,CN(C)c1ccc(/C=N/NC(=O)CSc2nc3sc4c(c3c(=O)n2-c2ccccc2)CCCCC4)cc1,71.8%
12,CCOC(=O)c1cc(C(=O)c2cc(OC)cc(OC)c2)n2ccccc12,30.6%
13,Cc1c(C(=O)C(SC(=S)N2CCOCC2)SC(=S)N2CCOCC2)nnn1-c1ccc([N+](=O)[O-])cc1,91.1%
14,CCCCCN(CCCCC)CC(O)c1c(Cl)ccc2ccccc12 (stereo not given),54%
15,COc1cc(C(=O)c2c(-c3ccccc3)oc3ccccc23)cc(OC)c1O,28.6%
16,CCC(C)C(N)C(=O)NC(CC(C)C)C(=O)N1CCCC1C(=O)NC(Cc1c[nH]c2ccccc12)C(=O)NC(CCCCN)C(=O)NC(Cc1c[nH]c2ccccc12)C(=O)N1CCCC1C(=O)NC(Cc1c[nH]c2ccccc12)C(=O)NC(Cc1c[nH]c2ccccc12)C(=O)N1CCCC1C(=O)NC(Cc1c[nH]c2ccccc12)C(=O)NC(CCCNC(=N)N)C(=O)NC(CCCNC(=N)N)C(N)=O (stereo not given),-28.2% (active)
17,O=C1C=CC2(O)OC(c3ccccc3)CC(=O)C2=C1O (stereo not given),77.8%
18,Cc1c(CC(=O)Nc2ccccc2)nnn1-c1ccccc1,99.7%
19,C(CCCSC1=NCCN1)CCSC1=NCCN1,102%
20,COC(=O)[C@@H](Cc1c[nH]c2ccccc12)NC[C@@H](O)CN1C(=O)/C(=C\c2cc(OC)c(OC)c(OC)c2)c2ccccc21,1.92% (active)
